Results published in paper PMC7862700, “An all-to-all approach to the identification of sequence-specific readers for epigenetic DNA modifications on cytosine”.

Tests used:
Assay in all cases: DAPPL (digital affinity profiling via proximity ligation, sequencing); 10 mM Tris-HCl pH 7.5, 50 mM NaCl, 1 mM DTT, 4% glycerol, room temperature, 30 min; GST-TFs on glutathione beads, 16-mer random dsDNA library, 0.1% formaldehyde crosslink after washing; high values mean tight binding
ELK3 = target: T1, ELK3 (Homo sapiens, UniProt P41970 1-407); settings: protein: recombinant; tags: N-terminal GST; dsDNA, one strand shown
T1 sequence: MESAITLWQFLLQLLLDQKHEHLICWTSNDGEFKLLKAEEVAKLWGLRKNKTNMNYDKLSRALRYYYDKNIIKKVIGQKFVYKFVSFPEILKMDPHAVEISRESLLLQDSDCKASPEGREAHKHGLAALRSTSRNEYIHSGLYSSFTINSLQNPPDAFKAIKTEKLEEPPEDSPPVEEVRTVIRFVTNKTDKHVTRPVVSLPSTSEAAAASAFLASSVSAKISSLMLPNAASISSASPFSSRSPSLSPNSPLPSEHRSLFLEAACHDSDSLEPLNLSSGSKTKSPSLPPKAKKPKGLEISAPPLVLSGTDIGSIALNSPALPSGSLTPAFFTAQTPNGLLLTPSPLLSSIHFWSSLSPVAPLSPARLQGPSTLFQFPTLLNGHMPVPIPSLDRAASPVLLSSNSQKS
Summary of the method: (§1)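 Sequencing on an Illumina NextSeq500 followed washing, crosslinking with 0.1% formaldehyde, proximity ligation (BsaI/T4 ligase, 1 h, 37 °C) and PCR amplification of pools that had been incubated for 30 min at room temperature with 200 nmole of a random double-stranded 16-mer DNA library in Tris/NaCl/DTT/glycerol buffer. Each pool held DNA-barcoded human transcription factors, expressed in yeast as GST fusions and captured on glutathione beads, plus a tag-only sample. Binding signal is a hexamer's read frequency for a factor divided by its frequency in the tag-only sample.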

HSF1 = HSF1 (Homo sapiens, UniProt Q00613 1-529); settings: protein: recombinant; tags: N-terminal GST; chain copies: 3; dsDNA, one strand shown
Summary of the method: as §1

ELF4 = ELF4 (Homo sapiens, UniProt Q99607 1-663); settings: protein: recombinant; tags: N-terminal GST; dsDNA, one strand shown
Summary of the method: as §1

ELK4 = target: T2, ELK4 (Homo sapiens, UniProt P28324-2 1-405); settings: protein: recombinant; tags: N-terminal GST; dsDNA, one strand shown
T2 sequence: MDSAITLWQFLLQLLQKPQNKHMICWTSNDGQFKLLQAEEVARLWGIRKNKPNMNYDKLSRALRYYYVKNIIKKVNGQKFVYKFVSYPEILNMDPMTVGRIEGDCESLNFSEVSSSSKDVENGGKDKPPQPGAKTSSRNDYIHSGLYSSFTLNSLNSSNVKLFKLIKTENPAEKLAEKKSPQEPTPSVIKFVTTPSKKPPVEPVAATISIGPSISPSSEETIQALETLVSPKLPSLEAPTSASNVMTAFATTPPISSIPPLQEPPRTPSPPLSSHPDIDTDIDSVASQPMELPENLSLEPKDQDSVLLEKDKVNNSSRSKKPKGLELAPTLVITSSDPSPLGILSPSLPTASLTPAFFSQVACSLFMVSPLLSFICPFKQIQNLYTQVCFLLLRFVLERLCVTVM
Summary of the method: as §1

ETV2 = target: T3, ETV2 (Homo sapiens, UniProt O00321 1-342); settings: protein: recombinant; tags: N-terminal GST; dsDNA, one strand shown
T3 sequence: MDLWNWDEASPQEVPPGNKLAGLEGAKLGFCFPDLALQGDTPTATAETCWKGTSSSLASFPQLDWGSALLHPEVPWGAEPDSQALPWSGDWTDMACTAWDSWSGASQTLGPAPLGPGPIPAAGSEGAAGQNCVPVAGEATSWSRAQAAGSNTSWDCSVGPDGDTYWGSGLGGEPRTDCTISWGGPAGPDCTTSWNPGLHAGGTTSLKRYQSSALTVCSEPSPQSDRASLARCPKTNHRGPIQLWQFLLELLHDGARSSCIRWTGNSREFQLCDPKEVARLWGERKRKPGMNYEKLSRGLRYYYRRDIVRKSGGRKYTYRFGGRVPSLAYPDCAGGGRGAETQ
Summary of the method: as §1

ELF3 = target: T4, ELF3 (Homo sapiens, UniProt P78545 1-371); settings: protein: recombinant; tags: N-terminal GST; dsDNA, one strand shown
T4 sequence: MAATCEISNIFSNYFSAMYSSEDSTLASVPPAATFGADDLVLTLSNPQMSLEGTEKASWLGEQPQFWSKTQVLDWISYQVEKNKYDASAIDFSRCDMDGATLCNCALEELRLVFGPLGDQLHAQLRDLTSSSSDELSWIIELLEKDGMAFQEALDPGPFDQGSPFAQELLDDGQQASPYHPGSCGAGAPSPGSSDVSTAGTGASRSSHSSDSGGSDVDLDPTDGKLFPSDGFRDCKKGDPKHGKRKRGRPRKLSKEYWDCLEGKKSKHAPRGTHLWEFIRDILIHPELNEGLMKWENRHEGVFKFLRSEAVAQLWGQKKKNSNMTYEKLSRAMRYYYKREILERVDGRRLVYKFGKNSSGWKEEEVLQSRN
Summary of the method: as §1

CRX = CRX (Homo sapiens, UniProt O43186 1-299); settings: protein: recombinant; tags: N-terminal GST; dsDNA, one strand shown
Summary of the method: as §1

ETV7 = target: T5, ETV7 (Homo sapiens, UniProt Q9Y603 1-341); settings: protein: recombinant; tags: N-terminal GST; dsDNA, one strand shown
T5 sequence: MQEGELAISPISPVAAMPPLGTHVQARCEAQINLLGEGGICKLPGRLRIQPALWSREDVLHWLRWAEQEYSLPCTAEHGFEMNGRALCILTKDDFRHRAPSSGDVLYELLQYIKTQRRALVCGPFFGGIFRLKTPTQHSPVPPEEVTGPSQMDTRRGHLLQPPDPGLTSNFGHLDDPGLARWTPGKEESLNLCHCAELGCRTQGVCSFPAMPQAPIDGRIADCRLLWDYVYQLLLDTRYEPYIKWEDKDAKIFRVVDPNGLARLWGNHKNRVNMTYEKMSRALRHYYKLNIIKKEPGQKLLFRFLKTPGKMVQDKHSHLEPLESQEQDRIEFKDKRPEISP
Summary of the method: as §1

ELF1 = ELF1 (Homo sapiens, UniProt P32519 1-619); settings: protein: recombinant; tags: N-terminal GST; dsDNA, one strand shown
Summary of the method: as §1

ERF = target: T6, ERF (Homo sapiens, UniProt P50548 1-548); settings: protein: recombinant; tags: N-terminal GST; dsDNA, one strand shown
T6 sequence: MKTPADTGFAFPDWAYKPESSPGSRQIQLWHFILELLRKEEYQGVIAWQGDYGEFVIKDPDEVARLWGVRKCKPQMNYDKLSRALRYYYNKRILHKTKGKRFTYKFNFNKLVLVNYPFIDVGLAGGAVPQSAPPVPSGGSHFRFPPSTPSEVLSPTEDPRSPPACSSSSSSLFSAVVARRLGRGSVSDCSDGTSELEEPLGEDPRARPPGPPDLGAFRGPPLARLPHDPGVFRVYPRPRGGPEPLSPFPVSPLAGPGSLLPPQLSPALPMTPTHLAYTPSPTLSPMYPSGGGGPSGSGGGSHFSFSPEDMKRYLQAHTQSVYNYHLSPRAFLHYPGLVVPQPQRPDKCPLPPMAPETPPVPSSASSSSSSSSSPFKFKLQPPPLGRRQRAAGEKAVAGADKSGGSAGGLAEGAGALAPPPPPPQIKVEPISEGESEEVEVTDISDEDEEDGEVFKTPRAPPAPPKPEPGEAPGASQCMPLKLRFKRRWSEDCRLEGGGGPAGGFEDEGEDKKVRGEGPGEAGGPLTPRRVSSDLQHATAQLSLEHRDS
Summary of the method: as §1

ETV3L = target: T7, ETV3L (Homo sapiens, UniProt Q6ZN32 1-361); settings: protein: recombinant; tags: N-terminal GST; dsDNA, one strand shown
T7 sequence: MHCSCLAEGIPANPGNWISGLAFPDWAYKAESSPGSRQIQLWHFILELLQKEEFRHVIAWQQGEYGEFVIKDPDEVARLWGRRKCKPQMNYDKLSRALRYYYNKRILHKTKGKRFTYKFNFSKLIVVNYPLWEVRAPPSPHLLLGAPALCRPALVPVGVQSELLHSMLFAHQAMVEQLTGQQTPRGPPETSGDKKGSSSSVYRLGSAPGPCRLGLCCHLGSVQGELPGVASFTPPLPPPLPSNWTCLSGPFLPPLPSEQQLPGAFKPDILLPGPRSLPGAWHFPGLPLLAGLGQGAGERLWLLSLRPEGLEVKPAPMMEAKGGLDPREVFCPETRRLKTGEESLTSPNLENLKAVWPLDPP
Summary of the method: as §1

GABPA = target: T8, GABPA (Homo sapiens, UniProt Q06546 1-454); settings: protein: recombinant; tags: N-terminal GST; dsDNA, one strand shown
T8 sequence: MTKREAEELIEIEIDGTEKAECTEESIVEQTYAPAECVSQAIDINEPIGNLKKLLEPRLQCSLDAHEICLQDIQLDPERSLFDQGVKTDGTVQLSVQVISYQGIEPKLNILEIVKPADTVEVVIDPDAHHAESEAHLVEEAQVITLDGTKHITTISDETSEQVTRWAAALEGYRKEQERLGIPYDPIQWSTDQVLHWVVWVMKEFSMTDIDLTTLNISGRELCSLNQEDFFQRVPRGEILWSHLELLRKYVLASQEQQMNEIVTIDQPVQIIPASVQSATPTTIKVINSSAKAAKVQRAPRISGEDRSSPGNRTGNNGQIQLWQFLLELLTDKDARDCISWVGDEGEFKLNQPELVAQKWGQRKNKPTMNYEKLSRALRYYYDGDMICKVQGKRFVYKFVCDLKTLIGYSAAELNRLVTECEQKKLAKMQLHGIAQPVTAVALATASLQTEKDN
Summary of the method: as §1

FEV = target: T9, FEV (Homo sapiens, UniProt Q99581 1-238); settings: protein: recombinant; tags: N-terminal GST; dsDNA, one strand shown
T9 sequence: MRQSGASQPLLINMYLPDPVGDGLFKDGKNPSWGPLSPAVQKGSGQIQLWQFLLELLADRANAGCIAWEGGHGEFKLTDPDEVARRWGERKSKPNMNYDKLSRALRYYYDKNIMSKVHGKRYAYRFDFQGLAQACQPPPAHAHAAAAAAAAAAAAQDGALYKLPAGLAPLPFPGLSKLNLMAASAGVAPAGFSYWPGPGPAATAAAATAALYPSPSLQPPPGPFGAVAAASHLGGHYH
Summary of the method: as §1

SPIC = target: T10, SPIC (Homo sapiens, UniProt Q8N5J4 1-248); settings: protein: recombinant; tags: N-terminal GST; dsDNA, one strand shown
T10 sequence: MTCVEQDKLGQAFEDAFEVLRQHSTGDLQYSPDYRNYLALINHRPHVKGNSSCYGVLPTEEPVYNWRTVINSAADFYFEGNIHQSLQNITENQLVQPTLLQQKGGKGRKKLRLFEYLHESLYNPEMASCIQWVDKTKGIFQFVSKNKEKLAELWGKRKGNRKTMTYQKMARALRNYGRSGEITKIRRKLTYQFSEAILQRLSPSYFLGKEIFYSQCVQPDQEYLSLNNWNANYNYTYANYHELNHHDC
Summary of the method: as §1

ETV1 = ETV1 (Homo sapiens, UniProt P50549 1-477); settings: protein: recombinant; tags: N-terminal GST; dsDNA, one strand shown
Summary of the method: as §1

ETV6 = ETV6 (Homo sapiens, UniProt P41212 1-452); settings: protein: recombinant; tags: N-terminal GST; dsDNA, one strand shown
Summary of the method: as §1

HSF1, sequence (Q00613 whole entry): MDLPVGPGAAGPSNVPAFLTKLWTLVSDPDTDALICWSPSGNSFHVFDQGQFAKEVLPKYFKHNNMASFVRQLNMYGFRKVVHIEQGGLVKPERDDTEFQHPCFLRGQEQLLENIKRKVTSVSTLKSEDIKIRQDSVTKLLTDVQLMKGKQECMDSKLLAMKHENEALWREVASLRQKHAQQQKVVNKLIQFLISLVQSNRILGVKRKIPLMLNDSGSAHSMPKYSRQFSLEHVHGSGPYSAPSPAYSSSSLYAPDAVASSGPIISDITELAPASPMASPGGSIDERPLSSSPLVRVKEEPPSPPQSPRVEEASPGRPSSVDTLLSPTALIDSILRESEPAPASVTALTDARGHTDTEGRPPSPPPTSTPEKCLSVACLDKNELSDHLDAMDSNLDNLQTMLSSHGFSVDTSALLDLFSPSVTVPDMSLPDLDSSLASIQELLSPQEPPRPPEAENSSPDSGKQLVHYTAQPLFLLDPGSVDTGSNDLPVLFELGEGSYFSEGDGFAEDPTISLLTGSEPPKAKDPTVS
CRX, sequence (O43186 whole entry): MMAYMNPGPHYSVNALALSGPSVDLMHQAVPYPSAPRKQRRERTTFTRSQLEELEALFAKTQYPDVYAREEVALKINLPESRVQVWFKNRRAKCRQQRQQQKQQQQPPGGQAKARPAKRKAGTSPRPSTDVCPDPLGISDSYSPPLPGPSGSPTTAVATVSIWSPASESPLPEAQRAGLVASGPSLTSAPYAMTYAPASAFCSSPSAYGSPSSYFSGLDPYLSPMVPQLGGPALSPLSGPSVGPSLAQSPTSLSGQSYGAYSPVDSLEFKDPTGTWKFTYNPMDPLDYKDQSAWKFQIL
ELF1, sequence (P32519 whole entry): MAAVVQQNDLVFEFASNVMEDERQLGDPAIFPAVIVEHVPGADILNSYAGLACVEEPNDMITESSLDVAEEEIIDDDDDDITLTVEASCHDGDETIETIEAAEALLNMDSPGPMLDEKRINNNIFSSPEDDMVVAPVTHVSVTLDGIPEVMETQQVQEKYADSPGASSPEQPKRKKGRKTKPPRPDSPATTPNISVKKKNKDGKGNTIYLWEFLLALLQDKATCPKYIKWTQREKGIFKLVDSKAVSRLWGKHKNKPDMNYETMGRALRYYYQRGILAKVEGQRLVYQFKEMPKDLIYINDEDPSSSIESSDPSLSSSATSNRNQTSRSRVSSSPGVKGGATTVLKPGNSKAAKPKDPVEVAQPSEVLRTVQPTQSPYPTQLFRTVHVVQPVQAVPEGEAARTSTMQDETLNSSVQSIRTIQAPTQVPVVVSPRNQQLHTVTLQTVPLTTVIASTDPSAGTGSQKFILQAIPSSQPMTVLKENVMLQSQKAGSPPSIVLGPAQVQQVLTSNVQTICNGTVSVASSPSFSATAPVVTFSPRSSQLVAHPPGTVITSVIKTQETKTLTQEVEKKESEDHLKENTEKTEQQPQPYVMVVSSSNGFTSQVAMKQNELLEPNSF
ETV1, sequence (P50549 whole entry): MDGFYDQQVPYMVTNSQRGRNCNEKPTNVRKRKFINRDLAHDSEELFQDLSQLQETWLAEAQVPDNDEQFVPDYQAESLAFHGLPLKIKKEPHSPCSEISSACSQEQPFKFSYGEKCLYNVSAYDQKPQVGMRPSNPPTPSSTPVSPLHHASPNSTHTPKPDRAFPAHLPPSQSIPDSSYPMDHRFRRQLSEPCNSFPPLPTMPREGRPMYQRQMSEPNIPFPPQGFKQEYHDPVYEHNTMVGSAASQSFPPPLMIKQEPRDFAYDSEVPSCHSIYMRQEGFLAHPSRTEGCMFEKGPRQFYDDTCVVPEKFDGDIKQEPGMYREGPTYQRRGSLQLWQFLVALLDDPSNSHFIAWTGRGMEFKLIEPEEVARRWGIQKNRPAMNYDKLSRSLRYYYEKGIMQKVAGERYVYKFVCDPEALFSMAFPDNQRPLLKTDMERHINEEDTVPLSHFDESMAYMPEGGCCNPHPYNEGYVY
ELF4, sequence (Q99607 whole entry): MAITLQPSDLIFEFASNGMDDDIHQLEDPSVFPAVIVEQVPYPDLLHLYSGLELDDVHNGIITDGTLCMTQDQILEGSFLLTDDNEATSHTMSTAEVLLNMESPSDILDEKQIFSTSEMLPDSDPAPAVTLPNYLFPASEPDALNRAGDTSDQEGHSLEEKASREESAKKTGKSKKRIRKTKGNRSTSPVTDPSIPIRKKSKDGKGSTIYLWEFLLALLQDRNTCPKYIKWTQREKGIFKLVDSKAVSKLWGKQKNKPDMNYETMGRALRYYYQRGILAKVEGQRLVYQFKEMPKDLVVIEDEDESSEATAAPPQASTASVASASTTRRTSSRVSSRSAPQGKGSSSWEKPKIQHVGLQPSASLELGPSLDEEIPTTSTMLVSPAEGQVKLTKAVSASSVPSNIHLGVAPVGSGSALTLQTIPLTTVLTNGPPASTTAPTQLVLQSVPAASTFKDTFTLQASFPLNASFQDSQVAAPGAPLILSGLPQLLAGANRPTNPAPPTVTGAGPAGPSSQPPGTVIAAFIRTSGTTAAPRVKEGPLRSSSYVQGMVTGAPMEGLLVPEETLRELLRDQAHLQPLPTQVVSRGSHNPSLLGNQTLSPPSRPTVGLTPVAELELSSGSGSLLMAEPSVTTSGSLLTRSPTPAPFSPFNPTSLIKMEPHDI
ETV6, sequence (P41212 whole entry): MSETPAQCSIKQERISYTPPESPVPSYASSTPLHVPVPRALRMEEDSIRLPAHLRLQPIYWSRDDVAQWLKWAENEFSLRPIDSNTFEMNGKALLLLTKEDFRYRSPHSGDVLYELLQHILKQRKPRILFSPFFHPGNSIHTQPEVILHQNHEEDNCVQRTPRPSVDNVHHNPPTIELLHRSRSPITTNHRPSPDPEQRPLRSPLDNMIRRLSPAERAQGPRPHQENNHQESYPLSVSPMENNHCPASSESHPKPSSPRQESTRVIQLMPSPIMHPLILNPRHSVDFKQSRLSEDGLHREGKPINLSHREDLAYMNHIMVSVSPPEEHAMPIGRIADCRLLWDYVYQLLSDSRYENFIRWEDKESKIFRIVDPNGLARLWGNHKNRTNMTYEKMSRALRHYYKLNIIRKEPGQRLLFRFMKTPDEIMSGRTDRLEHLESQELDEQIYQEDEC

Sequence	binding signal (ELK3)	binding signal (HSF1)	binding signal (ELF4)	binding signal (ELK4)	binding signal (ETV2)	binding signal (ELF3)	binding signal (CRX)	binding signal (ETV7)	binding signal (ELF1)	binding signal (ERF)	binding signal (ETV3L)	binding signal (GABPA)	binding signal (FEV)	binding signal (SPIC)	binding signal (ETV1)	binding signal (ETV6)
CCAGAA	1 fold enrichment (6-mer frequency, TF over GST control)	3.7 fold enrichment (6-mer frequency, TF over GST control)	1.05 fold enrichment (6-mer frequency, TF over GST control)	1.06 fold enrichment (6-mer frequency, TF over GST control)	1.05 fold enrichment (6-mer frequency, TF over GST control)	1.07 fold enrichment (6-mer frequency, TF over GST control)	1.49 fold enrichment (6-mer frequency, TF over GST control)	1.05 fold enrichment (6-mer frequency, TF over GST control)	–	–	–	–	–	–	–	–
AGAAGA	–	1.68 fold enrichment (6-mer frequency, TF over GST control)	–	1.05 fold enrichment (6-mer frequency, TF over GST control)	–	1.03 fold enrichment (6-mer frequency, TF over GST control)	1.14 fold enrichment (6-mer frequency, TF over GST control)	1.01 fold enrichment (6-mer frequency, TF over GST control)	–	–	–	–	–	–	–	–
GATCAT	1.1 fold enrichment (6-mer frequency, TF over GST control)	1.3 fold enrichment (6-mer frequency, TF over GST control)	–	1.07 fold enrichment (6-mer frequency, TF over GST control)	–	1.05 fold enrichment (6-mer frequency, TF over GST control)	1.48 fold enrichment (6-mer frequency, TF over GST control)	1.04 fold enrichment (6-mer frequency, TF over GST control)	1.01 fold enrichment (6-mer frequency, TF over GST control)	1.09 fold enrichment (6-mer frequency, TF over GST control)	1 fold enrichment (6-mer frequency, TF over GST control)	–	–	–	–	–
TAGAAC	1.03 fold enrichment (6-mer frequency, TF over GST control)	2.74 fold enrichment (6-mer frequency, TF over GST control)	–	–	–	–	1.43 fold enrichment (6-mer frequency, TF over GST control)	–	1.01 fold enrichment (6-mer frequency, TF over GST control)	1.02 fold enrichment (6-mer frequency, TF over GST control)	–	1.03 fold enrichment (6-mer frequency, TF over GST control)	1 fold enrichment (6-mer frequency, TF over GST control)	1 fold enrichment (6-mer frequency, TF over GST control)	1.07 fold enrichment (6-mer frequency, TF over GST control)	1.09 fold enrichment (6-mer frequency, TF over GST control)
